# PubChem BioAssay (NCATS)
# Several values for one entry are separate records, joined by “and”; a condition that tells them apart may be missing. Equal entries are not always repeated. Inconclusive results are not listed. A call without a number means that no potency is given here. More than one record can exist for a structure, and the calls need not agree. Activity calls are given as the source filed them. Unless noted, calls follow the shape of the dose curve; as a rule, active = well fitted curve in the direction sought with a large enough effect; inconclusive = small, poorly fitted or top-dose-only effect, or another doubt; inactive = no such curve, though single readings can be large; an effect the other way counts as inactive or inconclusive.
# What was measured:
# [1] = Primary qHTS for inhibitors of nuclear receptor binding SET domain protein 2 (NSD2) in an isogenic RCH-ACV NSD2 p.E1099K mutant (9B) (AID 1645876); details: RCH-ACV NSD2 E1099K (9B) viability, CellTiter-Glo, 72 h; series mostly up to 44.9 µM; also: nearly all actives have a fitted effect of over 70% in size
# Papain (Carica papaya) = Papain (Carica papaya) (UniProt P00784); experiment: Primary qHTS assay for inhibitors of the protease papain (AID 1645873); details: papain Z-FR-AMC cleavage, AMC fluorescence; series mostly up to 49.8 µM;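 also: papain turnover of Z-FR-AMC read as the AMC fluorescence gain over 10 min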
# Chain of Papain (Carica papaya) (P00784 whole entry, looked up): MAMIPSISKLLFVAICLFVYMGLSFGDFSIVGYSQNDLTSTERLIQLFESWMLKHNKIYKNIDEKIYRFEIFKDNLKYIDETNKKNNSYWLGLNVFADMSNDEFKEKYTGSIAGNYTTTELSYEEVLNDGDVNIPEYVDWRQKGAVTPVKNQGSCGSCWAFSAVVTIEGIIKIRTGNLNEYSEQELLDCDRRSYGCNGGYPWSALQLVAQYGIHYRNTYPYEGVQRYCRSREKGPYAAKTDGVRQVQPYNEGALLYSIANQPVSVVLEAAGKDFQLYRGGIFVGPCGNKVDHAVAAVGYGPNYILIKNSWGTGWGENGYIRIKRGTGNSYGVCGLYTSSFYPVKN
# [2] = molecular target: N-terminal Xaa-Pro-Lys N-methyltransferase 1 (Homo sapiens) (UniProt Q9BV86); experiment: Confirmatory qHTS for Inhibitors of N-terminal methyltransferase 1 (NTMT1): MTaseGlo Assay (AID 1645874); details: NTMT1 enzyme, MTase-Glo SAH luminescence; series mostly up to 51.5 µM; also: nearly all actives have a fitted effect of over 65% in size;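 as to activity change, negative = inhibition: luminescence from SAH made as NTMT1 methylates SPKRIA peptide using SAM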
# Chain of N-terminal Xaa-Pro-Lys N-methyltransferase 1 (Homo sapiens) (Q9BV86 whole entry, looked up): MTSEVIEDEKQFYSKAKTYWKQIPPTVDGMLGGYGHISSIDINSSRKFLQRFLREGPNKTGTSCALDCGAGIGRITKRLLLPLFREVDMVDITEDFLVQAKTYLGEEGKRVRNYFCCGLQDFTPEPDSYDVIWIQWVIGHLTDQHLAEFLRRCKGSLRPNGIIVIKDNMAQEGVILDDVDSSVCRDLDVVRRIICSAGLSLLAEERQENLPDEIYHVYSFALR
# How it was run: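 SPKRIA peptide at 1 uM was methylated by 125 nM NTMT1 using 100 uM SAM over 30 min at room temperature, following a 15 min compound preincubation. Product SAH was detected luminescently.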
# [3] = Primary qHTS for inhibitors of nuclear receptor binding SET domain protein 2 (NSD2) in an RCH-ACV wild type WT cells (2C) (AID 1645877); details: RCH-ACV (leukaemia line) NSD2 WT (2C) viability, CellTiter-Glo, 72 h; series mostly up to 44.9 µM; also: nearly all actives have a fitted effect of over 70% in size
# [4] = molecular target: Catechol O-methyltransferase (Homo sapiens) (UniProt P21964); experiment: Confirmatory Screen for Target Class Profiling of Small Molecule Inhibitors of Methyltransferases (AID 1745852; calls by dose curve); details: MTase-Glo luminescence, SAH detection, recombinant enzyme; measured here: COMT max response; stronger effect = lower value
# Chain of Catechol O-methyltransferase (Homo sapiens) (P21964 whole entry, looked up): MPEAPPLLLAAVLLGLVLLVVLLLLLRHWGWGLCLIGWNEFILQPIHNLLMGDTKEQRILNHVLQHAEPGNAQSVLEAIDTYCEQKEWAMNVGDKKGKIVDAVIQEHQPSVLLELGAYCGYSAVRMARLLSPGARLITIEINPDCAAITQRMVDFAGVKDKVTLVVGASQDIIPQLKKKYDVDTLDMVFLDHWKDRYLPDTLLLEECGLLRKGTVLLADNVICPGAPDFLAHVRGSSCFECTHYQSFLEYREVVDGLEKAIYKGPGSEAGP
# [5] = molecular target: Guanidinoacetate N-methyltransferase (Homo sapiens) (UniProt Q14353); experiment: as above; details: MTase-Glo luminescence, SAH detection, recombinant enzyme; activity change, negative = inhibition: at 57.3 µM (top of the series)
# Potency is read from the fitted curve at half-maximal effect.
structure (smiles),measurement,setting,value
Cc1onc(-c2ccccc2Cl)c1C(=O)N[C@@H]1C(=O)N2[C@@H]1SC(C)(C)[C@@H]2C(=O)O,Potency,[1],inactive
CC1=C(C(=O)O)N2C(=O)[C@@H](NC(=O)C(N)c3ccccc3)[C@H]2SC1 (stereo not given in full),Potency,Papain (Carica papaya),inactive
CC1CC2C3CCC4=CC(=O)C=C[C@]4(C)[C@@]3(F)[C@@H](O)C[C@]2(C)[C@@]1(O)C(=O)CO (stereo not given in full),Potency,Papain (Carica papaya),inactive
CC1=CC(=O)c2ccccc2C1=O,Potency,[1],31.6 µM (active) and inactive
CC(=O)[C@H]1CC[C@H]2[C@@H]3CCC4=CC(=O)CC[C@]4(C)[C@H]3CC[C@]12C,Potency,Papain (Carica papaya),inactive
CCCCc1oc2ccc(NS(C)(=O)=O)cc2c1C(=O)c1ccc(OCCCN(CCCC)CCCC)cc1,Potency,[1],2.99 µM (active) and 11.5 µM (active) and 5.9 µM (active)
Nc1nc(=S)c2[nH]cnc2[nH]1,Potency,[2],inactive
same,Potency,[1],750 nM (active) and 833 nM (active)
same,Potency,[3],1.06 µM (active) and 742 nM (active)
C[C@@H]1C[C@H]2[C@@H]3CCC4=CC(=O)C=C[C@]4(C)[C@@]3(Cl)[C@@H](O)C[C@]2(C)[C@@]1(OC(=O)c1ccco1)C(=O)CCl,Potency,[1],23.7 µM (active)
CCN(CC)CC#CCOC(=O)C(O)(c1ccccc1)C1CCCCC1 (stereo not given),Potency,Papain (Carica papaya),inactive
CN1CCN(c2c(F)cc3c(=O)c(C(=O)O)cn(CCF)c3c2F)CC1,Potency,[1],inactive
O=C(O)C1CCCN(CCC=C(c2ccccc2)c2ccccc2)C1 (stereo not given),Potency,Papain (Carica papaya),inactive
same,Potency,[1],inactive
same,Potency,[3],inactive
CC(C)C1CCC(C(=O)N[C@H](Cc2ccccc2)C(=O)O)CC1 (stereo not given in full),Potency,[1],inactive
CS(=O)(=O)c1ccc([C@@H](O)[C@@H](CO)NC(=O)C(Cl)Cl)cc1,Potency,[1],inactive
NC(=O)c1ccc2[nH]ccc2c1,Potency,Papain (Carica papaya),inactive
same,Potency,[1],inactive
same,Potency,[3],inactive
COc1cc2nc(N3CCCN(C)CC3)nc(NC3CCN(Cc4ccccc4)CC3)c2cc1OC,Potency,Papain (Carica papaya),25.1 µM (active)
same,Potency,[1],4.17 µM (active)
same,Potency,[3],2.63 µM (active)
OCc1ccc(-c2nn(Cc3ccccc3)c3ccccc23)o1,Potency,Papain (Carica papaya),25.1 µM (active)
same,Potency,[1],3.72 µM (active)
same,Potency,[3],4.17 µM (active)
COc1cc([C@@H]2c3cc4c(cc3[C@H](O)[C@H]3COC(=O)[C@H]23)OCO4)cc(OC)c1OC,Potency,[1],7.5 nM (active) and 37.2 nM (active)
CCc1cc(C(N)=S)ccn1,Potency,[2],inactive
same,Potency,[1],inactive
same,Potency,[3],inactive
CCN(CC)CCn1c(=O)c(Cc2ccc(OC)cc2)nc2ccccc21,Potency,Papain (Carica papaya),inactive
same,Potency,[1],inactive
same,Potency,[3],inactive
CNS(=O)(=O)CCc1ccc2[nH]cc(C3CCN(C)CC3)c2c1,Potency,Papain (Carica papaya),inactive
same,Potency,[1],inactive
same,Potency,[3],inactive
same,activity,[4],-4.91%
same,"activity change, negative = inhibition",[5],2.91%
Cc1ccc(S(=O)(=O)N[C@@H](Cc2ccccc2)C(=O)CCl)cc1,Potency,Papain (Carica papaya),inactive
same,Potency,[1],13.2 µM (active)
CC[C@H](C)C(=O)O[C@H]1C[C@@H](C)C=C2C=C[C@H](C)[C@H](CC[C@@H]3C[C@@H](O)CC(=O)O3)[C@H]21,Potency,[1],16.8 µM (active) and 10.5 µM (active)
COc1cc2ncnc(Nc3cccc(Cl)c3)c2cc1OC,Potency,Papain (Carica papaya),inactive
same,Potency,[2],12.6 µM (active)
same,Potency,[1],11.5 µM (active)
same,Potency,[3],12.9 µM (active)
same,activity,[4],-45.8%
same,Potency,[5],30.4 µM (active)
CCN1CCCC1CNC(=O)c1cc(S(N)(=O)=O)ccc1OC (stereo not given),Potency,Papain (Carica papaya),inactive
CCC(C)(C)c1ccc(CC(C)CN2C[C@@H](C)O[C@@H](C)C2)cc1 (stereo not given in full),Potency,[1],inactive
CCCCS(=N)(=O)CCC(N)C(=O)O (stereo not given),Potency,Papain (Carica papaya),inactive
same,Potency,[1],inactive
Cc1nnc(NS(=O)(=O)c2ccc(N)cc2)s1,Potency,[1],inactive
C#CCN[C@@H]1CCc2ccccc21,Potency,[1],inactive
CC(C)NCC(O)c1ccc(NS(C)(=O)=O)cc1 (stereo not given),Potency,Papain (Carica papaya),inactive
same,Potency,[1],inactive
Nc1nc(N)c2nc(CNc3ccc(C(=O)NC(CCC(=O)O)C(=O)O)cc3)cnc2n1 (stereo not given),Potency,Papain (Carica papaya),3.55 µM (active)
N[C@@H](Cc1ccc(O)c(O)c1)C(=O)O,Potency,Papain (Carica papaya),inactive
same,Potency,[1],inactive
same,Potency,[3],inactive
CNNCc1ccc(C(=O)NC(C)C)cc1,Potency,[1],inactive
N[C@@H](C(=O)N[C@@H]1C(=O)N2C(C(=O)O)=C(Cl)CS[C@H]12)c1ccccc1,outcome,[1],inactive [at 9.23 µM]
same,"activity change, negative = cell killing",[3],-2.72% [at 9.23 µM] (inactive)
CC(=O)Oc1ccccc1C(=O)Nc1ncc([N+](=O)[O-])s1,Potency,[1],inactive
same,Potency,[3],inactive
NC(=O)c1cccc(N)c1,Potency,[1],inactive
same,Potency,[3],inactive
O=c1cc(O)c(Cl)c[nH]1,Potency,[1],inactive
same,Potency,[3],inactive
CCOCC(O)COc1ccc(NC(=O)CC[S+](C)C)cc1 (stereo not given),Potency,[1],inactive
same,Potency,[3],inactive
